PubChem BioAssay AID588727 (Southern Research Specialized Biocontainment Screening …, 2011)
Out of some 350,000 compounds screened, about 450 (0.13%) were called active. The rule behind the calls is not given here. Not all results are given here. Potency and affinity values are given separately.

Experiment: inhibitors of VEEV TC-83 cytopathic effect, confirmation, Vero cells (AID 588727)
Conditions: VEEV TC-83 cytopathic effect inhibition, at 20 µM
[1] = stronger effect = higher value unless noted
[2] = measured here: 10K pilot screen inhibition, stronger effect = higher value

Cc1nn(-c2ccccc2)c2c1C1(C(=O)Nc3ccccc31)N1C(=N2)Sc2ccccc21 (stereo not drawn)
inhibition [1]: 1.86% (inactive)

CCCCCc1ccc(-c2nnc(N)s2)cc1
inhibition [1]: 2.86% (inactive)

CC1=Nc2cc(C(=O)N3CCCC3)ccc2Sc2ccc(C)cc21
inhibition [1]: 1.14% (inactive)

CC1=Nc2cc(C(=O)O)ccc2Sc2c(C)ccc(C)c21
inhibition [1]: 0.43% (inactive)

CCOc1ccc(CCNC(=O)CCS(=O)(=O)c2ccc(OC)cc2)cc1OCC
inhibition [1]: 0.09% (inactive)

O=C(Cn1ncc2c([nH]c3ccccc32)c1=O)NCCc1ccc(Cl)cc1
inhibition [1]: 1.06% (inactive)

CCN(CC)c1ccc(-n2cc3c(=O)n(C)c(=O)n(C)c3c2)cc1
inhibition [1]: 5.43% (inactive)

Cc1ccc(C)c(NC(=O)c2ccc3ccccc3n2)c1
inhibition [1]: 4.34% (inactive)

CNC(=O)Nc1ccc(C(=O)N/N=C\C23CC[C@@H](O)CC2(O)CC[C@@H]2[C@@H]3CCC3(C)C(C4=CC(=O)OC4)CCC23O)cc1 (stereo partly drawn)
inhibition [1]: 3.29% (inactive)

C[C@@H]1O[C@@H](O[C@@H]2C=C3CCC4C(CC[C@]5(C)[C@@H](c6ccc(=O)oc6)CC[C@]45O)[C@@]3(C)CC2)[C@H](O)[C@H](O)[C@H]1O (stereo partly drawn)
inhibition [1]: 23.8% (inactive)

CC(=O)OCC(=O)C1(O)CCC2C3CC(C)C4=CC(=O)CCC4(C)C3C(O)CC21C (stereo not drawn)
inhibition [1]: 2.53% (inactive)

CCCOC1(NC(=O)c2ccccc2)C(C)=CC(=O)C=C1C
inhibition [1]: inactive

CC1CC(C)CN(S(=O)(=O)c2ccc(C(=O)N3CCN(c4ccccc4)CC3)cc2)C1 (stereo not drawn)
inhibition [1]: 1.42% (inactive)

CCOc1ccc(NS(=O)(=O)c2ccc(C(=O)N(C)CC(=O)Nc3ccc(OC)cc3)cc2)cc1
inhibition [1]: 4.36% (inactive)

Cc1ccc(-n2c(SCC(=O)O)nc3sc4c(c3c2=O)CC(C)(C)SC4)cc1
inhibition [1]: 0.39% (inactive)

CCN1C(=O)/C(=C/c2cn(-c3ccccc3)nc2-c2cccnc2)SC1=S
inhibition [1]: 0.65% (inactive)

O=C(COc1ccccc1)Nc1nc2c(s1)CCCC2
inhibition [1]: 3.03% (inactive)

CC1CCc2nc(NC(=O)Cc3cccs3)sc2C1 (stereo not drawn)
inhibition [1]: 4.77% (inactive)

COc1ccc(OCC(=O)Nc2nc3c(s2)CCCC3)cc1
inhibition [1]: 5.92% (inactive)

O=C(CCCc1cccs1)Nc1nc2c(s1)CCCC2
inhibition [1]: 5.78% (inactive)

CCOC1CCCC(n2cnc3c(=S)nc[nH]c32)O1 (stereo not drawn)
inhibition [1]: 2.72% (inactive)

CCCC(=O)Nc1ccc(NC(=O)c2cccc(OC)c2)cn1
inhibition [1]: 0.41% (inactive)

COc1ccccc1CCC(=O)OCC(=O)NC1CC1
inhibition [1]: 2.29% (inactive)

CCN(CC)S(=O)(=O)c1ccc(C2=NOC3(C2)N(C)c2ccccc2C3(C)C)cc1 (stereo not drawn)
inhibition [1]: 8.77% (inactive)

CC1=NOC2(C1)N(C)c1ccccc1C2(C)C (stereo not drawn)
inhibition [1]: 0.08% (inactive)

CCn1c(SCC(=O)OC)nnc1-c1ccncc1
inhibition [1]: 0.14% (inactive)

COc1cccc(CC(=O)OCC(=O)NC(C)c2ccc(F)cc2)c1 (stereo not drawn)
inhibition [1]: 4.67% (inactive)

Cc1cc(-c2nnc(SCCC(=O)Nc3ccccc3)o2)no1
inhibition [1]: 0.79% (inactive)

O=C(CSc1nnnn1C1CC1)Nc1ccc(S(=O)(=O)N2CCOCC2)cc1
inhibition [1]: 1.19% (inactive)

COc1ccc(/C=C/c2c([N+](=O)[O-])c(=O)n(C)c(=O)n2C)cc1
inhibition [1]: 0.41% (inactive)

CN(C)c1ccc(/C=C/c2c([N+](=O)[O-])c(=O)n(C)c(=O)n2C)cc1
inhibition [1]: 0.74% (inactive)

Cc1ccc(S(=O)(=O)Nc2cccc(C(=O)N3CCOCC3)c2)cc1
inhibition [1]: inactive

Cc1cc(C)cc(NC(=O)CSc2nc3ccccc3nc2N2CCCCC2)c1
inhibition (stronger effect = higher value): 3.44% (inactive) | inhibition [2]: 1.42%

Cc1cc(C)cc(NC(=O)CSc2nc3ccccc3nc2N2CCCC2)c1
inhibition (stronger effect = higher value): 4.9% (inactive) | inhibition [2]: 0.985%

CCc1ccc(C(C(=O)NC2CCCC2)N(C(=O)c2csnn2)C2CC2)cc1 (stereo not drawn)
inhibition [1]: 0.43% (inactive)

CCN(CC)S(=O)(=O)c1ccc(OC)c(NS(=O)(=O)c2ccc(F)cc2)c1
inhibition [1]: inactive
